Data reported in PubChem BioAssay AID1159580 (chemical genetic matrix, 2015).
Values joined by “and” are separate entries in the source; they are usually repeats but may differ in a detail not shown here. Equal entries are not always repeated. In all, about 5,500 compounds went through this assay and about 2,000 (36%) were called active. Inconclusive results (about 18%) are left out. Rule as the data show it: active = normalized growth mostly below about 0.91 (no sharp cut-off); inconclusive = no clear call, values can overlap the other calls; inactive = mostly above about 0.92. This is one part of the list.

Test: chemical genetic growth profiling, strain panel (AID 1159580);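 also: tested at 20 µM; growth read once vehicle control cultures reached saturation at 30 °C; 1 = growth at the plate median or of vehicle wells; lower values mean less growth of the strain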
Settings: S. cerevisiae deletion strains, growth OD

Measured: normalized growth

O=C(CCc1ccc(O)cc1)c1c(O)cc(O)cc1O[C@@H]1O[C@H](CO)[C@@H](O)[C@H](O)[C@H]1O
inactive: locus YAL021C, strain ccr4, hits give low values 1.01 | locus YAL026C, strain drs2, hits give low values 1.01 | locus YAL030W, strain snc1, hits give low values 1.01 | locus YBL061C, strain skt5, hits give low values 1.02 | locus YBR009C, strain hhf1, hits give low values 1.02 | locus YBR021W, strain FUR4, hits give low values 1.01 | locus YBR023C, strain chs3, hits give low values 1.01 | locus YBR171W, strain sec66, hits give low values 1.05 | locus YBR229C, strain ROT2, hits give low values 1.02 | locus YBR231C, strain swc5, hits give low values 1.02 | locus YBR279W, strain paf1, hits give low values 1 | locus YCL011C, strain gbp2, hits give low values 1.02 | locus YCL016C, strain dcc1, hits give low values 1.02 | locus YCL029C, strain bik1, hits give low values 0.982 | locus YCL061C, strain MRC1, hits give low values 1.02 | locus YCL069W, strain vba3, hits give low values 1.01 | locus YCR088W, strain abp1, hits give low values 1.01 | locus YDL005C, strain med2, hits give low values 1.02 | locus YDL035C, strain GPR1, hits give low values 1.04 | locus YDL040C, strain nat1, hits give low values 1.01 | locus YDL074C, strain BRE1, hits give low values 1.05 | locus YDL101C, strain DUN1, hits give low values 1.02 | locus YDL134C, strain PPH21, hits give low values 1.06 | locus YDL185W, strain tfp1, hits give low values 0.993 | locus YDL192W, strain arf1, hits give low values 0.986 | locus YDR001C, strain nth1, hits give low values 1.01 | locus YDR069C, strain doa4, hits give low values 1.03 | locus YDR101C, strain arx1, hits give low values 0.998 | locus YDR137W, strain rgp1, hits give low values 0.993 | locus YDR159W, strain sac3, hits give low values 1.03 | locus YDR162C, strain NBP2, hits give low values 1.06 | locus YDR195W, strain ref2 0.997 | locus YDR297W, strain sur2, hits give low values 1.02 | locus YDR318W, strain mcm21, hits give low values 0.986 | locus YDR334W, strain swr1, hits give low values 1.02 | locus YDR335W, strain msn5, hits give low values 1.01 | locus YDR388W, hits give low values 0.992 | locus YDR392W, strain spt3, hits give low values 1.02 | locus YDR502C, strain sam2, hits give low values 0.998 | locus YEL003W, strain gim4, hits give low values 1.01 | locus YEL037C, strain rad23, hits give low values 1.01 | locus YEL061C, strain CIN8 (second series), hits give low values 1.01 | locus YEL061C, strain CIN8, hits give low values 1.02 | locus YER015W, strain faa2, hits give low values 1.02 | locus YER016W, strain bim1, hits give low values 1.01 | locus YER110C, hits give low values 0.981 | locus YER111C, strain swi4, hits give low values 1.02 | locus YER155C, strain BEM2 (second series), hits give low values 1.02 | locus YER155C, strain BEM2, hits give low values 1 | locus YER167W, strain BCK2, hits give low values 1.02 | locus YFR010W, strain ubp6, hits give low values 1.01 | locus YGL078C, strain dbp3, hits give low values 0.985 | locus YGL086W, strain mad1, hits give low values 1.01 | locus YGL167C, strain pmr1, hits give low values 1.03 | locus YGL173C, strain kem1, hits give low values 1.02 | locus YGL227W, strain vid30, hits give low values 1.02 | locus YGL240W, strain doc1, hits give low values 1.02 | locus YGL248W, strain PDE1, hits give low values 1.03 | locus YGL253W, strain hxk2, hits give low values 1.02 | locus YGR135W, strain pre9, hits give low values 1 | locus YGR252W, strain gcn5, hits give low values 1.01 | locus YHR013C, strain ard1, hits give low values 1.03 | locus YHR027C, strain rpn1, hits give low values 1.02 | locus YHR030C, strain SLT2, hits give low values 1.02 and 0.996 | locus YHR079C, strain IRE1 (second series), hits give low values 1 | locus YHR079C, strain IRE1, hits give low values 0.972 | locus YHR094C, strain hxt1, hits give low values 0.988 | locus YHR129C, strain ARP1, hits give low values 1.03 | locus YHR142W, strain chs7, hits give low values 1.02 | locus YHR200W, strain rpn10, hits give low values 1.02 | locus YIL066C, strain RNR3, hits give low values 1.05 | locus YIL073C, strain SPO22, hits give low values 1.01 | locus YIL125W, strain kgd1, hits give low values 0.986 | locus YIR030C, strain dcg1, hits give low values 0.973 | locus YJL092W, strain hpr5, hits give low values 1.02 | locus YJL095W, strain BCK1 (second series), hits give low values 1.01 | locus YJL095W, strain BCK1, hits give low values 1.05 and 0.981 | locus YJL115W, strain asf1, hits give low values 1.01 | locus YJL129C, strain trk1, hits give low values 1.01 | locus YJL134W, strain LCB3, hits give low values 1.01 | locus YJL154C, strain vps35, hits give low values 1.01 | locus YJL164C, strain tpk1, hits give low values 1.02 | locus YJL166W, strain qcr8, hits give low values 1.02 | locus YJL168C, strain set2, hits give low values 0.983 | locus YJL187C, strain SWE1 (second series), hits give low values 1.03 | locus YJL187C, strain SWE1, hits give low values 1.04 | locus YJR043C, strain POL32, hits give low values 1.06 | locus YJR066W, strain TOR1, hits give low values 0.942
